Measured values as given in PubChem BioAssay (NCI).
Where “and” joins values, the source holds several entries; their conditions need not be identical. Equal entries are not always repeated. About 79,000 compounds went through this panel and 15% of them were active in at least one assay; those are over-represented in the sample as a whole. No stated cut-off is given here; in the data, active means growth inhibition above about 70%; inactive means the rest.

Tests used:
[1] = NCI Yeast Anticancer Drug Screen. Data for the rad50 strain (AID 155);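 further: 0% = growth of vehicle-only cultures of the same strain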; settings: S. cerevisiae rad50 strain growth inhibition, hits give high values; at 50.0 µM unless noted
Procedure, shortened: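 Relative growth inhibition (compound vs vehicle) was measured in yeast with a defined repair-gene alteration.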

[2] = NCI Yeast Anticancer Drug Screen. Data for the mec2-1 strain (AID 157); settings: S. cerevisiae mec2-1 strain, hits give high values; at 50.0 µM unless noted
Procedure, shortened: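 mec2-1 yeast strain, carrying an alteration in DNA damage repair or cell cycle control, was exposed to compounds; growth inhibition was measured relative to vehicle-treated controls.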

[3] = NCI Yeast Anticancer Drug Screen. Data for the sgs1 mgt1 strain (AID 161);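 further: 0% = growth of cultures given vehicle only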; settings: S. cerevisiae sgs1 mgt1 strain, hits give high values; at 50.0 µM unless noted
Procedure, shortened: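 Yeast cells carrying a defined DNA-repair defect were exposed to test compounds. Growth inhibition was measured relative to vehicle-treated controls.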

[4] = NCI Yeast Anticancer Drug Screen. Data for the cln2 rad14 strain (AID 165);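 further: 0% = growth equal to vehicle treated cultures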; settings: S. cerevisiae cln2 rad14 strain, hits give high values; at 50.0 µM unless noted
Procedure, shortened: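 Yeast carrying cln2 and rad14 alterations (cell cycle control and DNA damage repair) were exposed to compounds. Growth inhibition was measured against vehicle-treated controls.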

[5] = NCI Yeast Anticancer Drug Screen. Data for the bub3 strain (AID 167); settings: S. cerevisiae bub3 mutant strain, hits give high values; at 50.0 µM unless noted
Procedure, shortened: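 Screening used yeast with an engineered genetic alteration affecting cell cycle control. Compound-exposed cultures were compared with vehicle cultures, and reduced growth was taken as inhibition.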

[6] = NCI Yeast Anticancer Drug Screen. Data for the mlh1 rad18 strain (AID 175); settings: S. cerevisiae mlh1 rad18 strain growth inhibition, hits give high values; at 50.0 µM unless noted
Procedure, shortened: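 Growth inhibition of the yeast strain was measured after compound exposure and expressed relative to vehicle-treated controls. The strain carries defined defects in DNA damage repair.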

Measured: growth inhibition

NC(Cc1c[nH]c2ccccc12)C(=O)O (stereo not given)
inactive: [1] 4.2% and -1.1% | [2] -7.9% and -8.7% | [3] -13.2% and 6.55% | [4] 3% and -1.25% | [5] -28.4% and -2.7% | [6] 2.65% and -16.2%

O=C(Cc1ccccc1)SC(=O)Cc1ccccc1
inactive: [1] -0.05% | [2] 28.8% | [3] 18.6% | [4] -8.9% | [5] 39.4% | [6] 10%

NS(=O)(=O)c1ccc(N=Nc2ncccc2O)cc1
inactive: [1] 19.4% | [2] 3.4% | [3] -12.3% | [4] -30.6% | [5] -44% | [6] 20.6%

N/N=C1\CC2C3CC4(OCCO4)C4C3CC2C14 (stereo not given)
inactive: [1] 1.6% | [2] -4.7% | [3] 1.75% | [4] 6.55% | [5] -7.6% | [6] 0.15%

COc1ccc(NC(=O)/C(=N\NC(=O)C[n+]2ccccc2)c2c(O)c3ccc(O)cc3oc2=O)c([N+](=O)[O-])c1
inactive: [1] 26.6% | [2] 47.2% | [3] 29.4% | [4] 7.55% | [5] 39.5% | [6] 39.1%

O=C(Nc1ccccc1C(F)(F)F)C(c1ccccc1)c1ccccc1
inactive: [1] 19.5% | [2] 12.2% | [3] 8.15% | [4] 9.55% | [5] 10.8% | [6] 3.35%

Cc1cccc2oc3c(c(=O)c12)CC(O)C(C)(C)O3 (stereo not given)
inactive: [1] 15.6% | [2] -3.85% | [3] 20.7% | [4] -7.85% | [5] 5.65% | [6] -45%

CC1(C)CC(=O)C=C(n2ccccc2=O)C1
inactive: [1] 2.7% | [2] -5.3% | [3] 0.15% | [4] 7.5% | [5] -19.8% | [6] -1.8%

Nc1nccs1
inactive: [1] -0.45% | [2] -0.65% | [3] 4.75% | [4] 9.4% | [5] -3.15% | [6] 25.7%

NC1CC(=O)c2ccccc21 (stereo not given)
inactive: [1] 15.2% | [2] 4.8% | [3] -5% | [4] 8.95% | [5] 2.75% | [6] -37.6%

O=[N+]([O-])c1cccnc1S(=O)(=O)c1ccccc1
inactive: [1] 36.9% | [2] 5.7% | [3] 12.2% | [4] 4.75% | [5] 6.2% | [6] -0.15%

CCCCOC(=O)COc1c(Cl)ccc(Cl)c1Cl
inactive: [1] 6.95% | [2] -0.75% | [3] 7% | [4] -3.5% | [5] 11.3% | [6] 6.7%

S=C1NCN2CCN(CC2)CNC(=S)C(=S)NCN2CCN(CC2)CNC1=S
inactive: [1] 39.2% | [2] 40.6% | [3] 13% | [4] 55.8% | [5] 48.9% | [6] 57.6%

N#CC1(C(=O)c2ccccc2)C=Cc2ccccc2N1C(=O)c1ccccc1 (stereo not given)
inactive: [1] -6.85% | [2] 16.4% | [3] -0.85% | [4] 12.4% | [5] 26.2% | [6] -19.2%

COc1ccc(CCNC(=O)[C@H]2CCCC[C@@H]2CCO)cc1OC
inactive: [1] 15.5% | [2] 10.6% | [3] -46.9% | [4] 3.25% | [5] -42.8% | [6] -9%

CCOC(=O)c1ccc(N)nc1
inactive: [1] -3.75% | [2] -3.3% | [3] 5.35% | [4] -13% | [5] 7.95% | [6] 18.6%

CCCOC(=O)C1C(c2ccc(OC)cc2)NC(c2ccc(OC)cc2)C(C(=O)OCCC)S1(=O)=O (stereo not given)
inactive: [1] -39.5% | [2] -2.8% | [3] -21.6% | [4] -5% | [5] -19.4% | [6] -14.3%

COc1ccc(OC)c2[nH]c(Sc3c([N+](=O)[O-])ncn3C)nc12
inactive: [1] -5.95% | [2] -13.9% | [3] -15.4% | [4] 8.55% | [5] -15.2% | [6] -7.7%

CC1(C)Oc2ccccc2OC1O (stereo not given)
inactive: [1] 1.5% | [2] 0.85% | [3] -1.75% | [4] -14.7% | [5] -10.2% | [6] 3%

CN(C)c1ccc(C=Nc2c(N)n(C)c(=O)n(C)c2=O)cc1
inactive: [1] -12.3% | [2] -0.2% | [3] -11.2% | [4] -32.7% | [5] -9.45% | [6] -2.9%

CCN1C(=O)C(=O)C(c2ccccc2)(c2ccccc2)C1=O
inactive: [1] -6.3% | [2] -3.65% | [3] -4.65% | [4] -21.6% | [5] 2.9% | [6] 46.9%

COC(=O)c1cc(OCC#CC#CCOc2ccc(O)c(C(=O)OC)c2)ccc1O
inactive: [1] 3% | [2] -5.8% | [3] 9.65% | [4] -1.2% | [5] -4.15% | [6] 14.1%

O=C1C=CC(=O)C(CNc2ccc(C(=O)OCc3ccccc3)cc2)=C1
inactive: [1] 23.6% | [2] 8.75% | [3] -28.9% | [4] -30.6% | [5] -42.9% | [6] -3.1%

COc1cc(OC)cc(C(=O)CC(=O)c2cc(OC)cc(OC)c2)c1
inactive: [1] -49.6% | [2] -38.3% | [3] -69% | [4] -7.9% | [5] -33.4% | [6] -26.1%

Cc1c(CCCl)c(N=P(c2ccccc2)(c2ccccc2)c2ccccc2)n2c(nc3ccccc32)c1C#N
inactive: [1] 29.1% | [2] -2.1% | [3] -7.75% | [4] 12.5% | [5] -5.05% | [6] 18.6%

CC1=C2CN(C(=O)OCC(C)C)CCC2C2=C(C(=O)c3ccccc3C2=O)C1C (stereo not given)
inactive: [1] 1.4% | [2] -3.75% | [3] 39.6% | [4] 14.6% | [5] -12.2% | [6] 44.5%

C[N+]1(Cc2csc(-c3ccc(Cl)cc3)n2)CCOCC1
inactive: [1] 3.15% | [2] -25.6% | [3] 10.5% | [4] 9.35% | [5] 0.7% | [6] 4.2%

O=C(NCCCCCSC(=O)c1ccccc1)c1ccccc1
inactive: [1] -0.35% | [2] 4.6% | [3] 7.95% | [4] 13.8% | [5] 15.7% | [6] -4%

CC(C)=CC(=O)CNC(N)=S
inactive: [1] 36.1% | [2] 17.9% | [3] 16.4% | [4] 10.7% | [5] 0.25% | [6] 23.9%

Fc1ccccc1-c1nn2c(C34CC5CC(CC(C5)C3)C4)nnc2s1
inactive: [1] 6.45% | [2] -33.1% | [3] -29.6% | [4] -14.5% | [5] -11.8% | [6] -52%

Cc1cc(C)c2c(=O)n(-c3ccccc3C)c(=S)n(-c3ccccc3C)c2n1
inactive: [1] 31.4% | [2] 8.35% | [3] 2.25% | [4] 1.95% | [5] -4.1% | [6] 24.7%

Cc1ccc(S(=O)(=O)NN=C2C3C=CC2CC3)cc1
inactive: [1] 11.8% | [2] -2.3% | [3] 2.55% | [4] 6.25% | [5] 2.7% | [6] 4.75%

COc1ccc(-c2cc(-c3ccco3)c(C#N)c(=O)[nH]2)cc1
inactive: [1] 3.95% | [2] 6.2% | [3] 14.2% | [4] 14.2% | [5] 8.65% | [6] 27.3%

C1=CC(=CN2CCc3ccccc3C2)C=C1
inactive: [1] 2.55% | [2] -8.45% | [3] 3.05% | [4] -6.95% | [5] -9.2% | [6] 6.05%

Clc1ccccc1Br
inactive: [1] 2.85% | [2] -11.2% | [3] 4.65% | [4] 0.55% | [5] 2.25% | [6] -8.3%

CC(=O)c1ccccc1NC=O
inactive: [1] -7.55% | [2] -10.2% | [3] -12.1% | [4] -40.9% | [5] -15.3% | [6] 4.15%

CCOc1ccc(N=Nc2c(N)nc(N)[nH]c2=O)cc1
inactive: [1] 26.3% | [2] 23.6% | [3] 17.4% | [4] 19.9% | [5] -1.25% | [6] 24.1%

CCc1ccc(-c2cc(-c3ccc(CC)cc3)cc(-c3ccc(CC)cc3)c2)cc1
inactive: [1] 20.1% | [2] -10.1% | [3] -18.9% | [4] 0.3% | [5] -4.7% | [6] 7.95%

Cc1ccccc1Cc1nccc2c1[nH]c1ccccc12
inactive: [1] -3% and -0.7% | [2] -11.5% and -15.1% | [3] -9.05% | [4] -29.5% | [5] -8.45% | [6] -16.9% and 50.1%

COC(=O)NC(=O)c1cn(CCCOC(=O)CCCCCCCCC(=O)OCCCn2cc(C(=O)NC(=O)OC)c(=O)[nH]c2=O)c(=O)[nH]c1=O
inactive: [1] -13.5% | [2] -3.8% | [3] -7.45% | [4] 9.9% | [5] 13.3% | [6] -12.4%
